In PubChem BioAssay one finds composite z-score data, which are given here for 35 compounds.

One test is described as follows: binders of probe aFGF2 on microarray, primary screen, stem cell growth factor project, biochemical, small-molecule microarray, fluorescence 635/667 (AID 1067).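 Further: measures binding of biotinylated aFGF2 protein to printed compounds on slides; z-score merges feature fluorescence and signal-to-noise across triplicate slides.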 The conditions noted are these: higher = more signal.
`C=C(COC)C(=O)CC[C@H](OC(=O)c1ccccc1-c1ccccc1C(=O)O)c1cccc(OCCO)c1` displayed a composite z-score of -0.103.

Take `COC(=O)C(CC#Cc1ccc2c(c1)[C@]1(C(=O)N2)[C@H](C(=O)N2CCCCCCC2)[C@H]2C(=O)O[C@H](c3ccccc3)[C@H](c3ccccc3)N2[C@@H]1c1ccc(O)cc1)C(=O)OC`: the composite z-score was -0.167.

As for `CCCC[C@H]1OB(O)C[C@H]2C1=C(COC)C[C@H]1C(=O)N(Cc3ccccc3)C(=O)[C@H]12`, the composite z-score is 0.0644.

Consider `COCCOC(=O)N1C(=O)[C@@]2(c3cc(C#CCCO)ccc31)[C@H](C(=O)N1CCCCCCC1)[C@H]1C(=O)O[C@H](c3ccccc3)[C@H](c3ccccc3)N1[C@@H]2c1ccc(O)cc1`, for which the composite z-score was determined as 0.188.

In turn, `Cc1ccc(S[C@]2(C(=O)O)CC(=O)N(Cc3ccccc3)[C@@H]2c2ccc(CO)cc2)cc1` gave a composite z-score of -0.0853.

As for `COCCOC(=O)N1C(=O)[C@@]2(c3cc(C#CCNC(N)=O)ccc31)[C@H](c1ccc(OCCO)cc1)N1[C@H](c3ccccc3)[C@H](c3ccccc3)OC(=O)[C@H]1[C@@H]2C(=O)Nc1nc2ccccc2s1`, the composite z-score is -0.0399.

Turning to `C=CC[C@@]12N=C(c3ccc(OCCCO)cc3)O[C@@H]1c1ccccc1CN(Cc1ccccc1)C2=O`, the composite z-score was -0.0043.

Regarding `O=C(NCC(O)CO)[C@]1(Cc2ccccc2)N=C(c2ccc(OCCCO)cc2)O[C@@H]1c1ccccc1` (stereo partly specified), the composite z-score is -0.104.

Take `C=CCNC(=O)[C@H]1[C@@H]2C(=O)O[C@@H](c3ccccc3)[C@@H](c3ccccc3)N2[C@@H](c2ccccc2OCCO)[C@]12C(=O)N(C(=O)OCCOC)c1ccc(C#CCNC(N)=O)cc12`: the composite z-score is -0.0547.

Regarding `C=CCC(OC(C)=O)[C@@H]1[C@@H](N(Cc2cccc3ccccc23)C(=O)Cc2ccc(F)cc2)c2cc(OCCCO)ccc2N1C(=O)Cc1ccc2ccccc2c1` (stereo partly specified), the composite z-score is -0.0503.

Turning to `COC(=O)c1ccc(C#CC(NP(=O)(c2ccccc2)c2ccccc2)c2ccccc2)cc1` (stereo unspecified), the composite z-score is -0.108.

As for `C[C@H]1COC(=O)[C@H](Cc2ccccc2)NC(=O)[C@@H](C)COC(=O)[C@H](Cc2ccccc2)NC1=O`, the composite z-score is -0.136.

`CCOC(=O)C[C@H]1[C@H](OC(=O)c2cc3ccccc3oc2=O)[C@@H](NC(=O)C2CCCCC2)c2cc(OCCCO)ccc2N1C(=O)c1ccc2ccccc2n1`: the composite z-score is -0.179.

Consider `COc1cccc([C@@H]2[C@@H](C)CC[C@H]3C(=O)N(C)[C@@H](C(C)C)C(=O)N23)c1`, for which the composite z-score is -0.174.

In turn, `COCC(=C=CC[C@H](O)c1ccc(OCCO)cc1)C[C@H](O)c1ccccn1` showed a composite z-score of -0.156.

As to `C=C(CCCC)C(=O)CC[C@@H](OC(=O)c1cccnc1)c1cccc(OCCO)c1`, the composite z-score came out at 0.0766.

As for `CC(C)NC(=O)[C@@]1(Cc2ccccc2I)c2ccccc2C(=O)N(C2CCCCC2)[C@H]1c1ccc(CO)cc1`, the composite z-score came to 0.0402.

Take `NC(=O)[C@H]1[C@@H]2C(=O)O[C@@H](c3ccccc3)[C@@H](c3ccccc3)N2[C@@H](c2ccc(O)cc2)[C@]12C(=O)Nc1ccc(C#CCCO)cc12`: the composite z-score was -0.12.

Turning to `C=CCNC(=O)[C@@H]1[C@H]2C(=O)O[C@H](c3ccccc3)[C@H](c3ccccc3)N2[C@H](c2ccc(OCCO)cc2)[C@@]12C(=O)N(C(=O)OCCOC)c1ccc(C#CC3(O)CCCCCC3)cc12`, the composite z-score stood at 0.126.

The compound `CSCC[C@@H]1NC(=O)CC=C[C@@H](C)COC(=O)[C@H](CCSC)NC(=O)CC=C[C@@H](C)COC1=O` showed a composite z-score of -0.127.

Compound `COC(=O)[C@@]1(Cc2ccc(OC)cc2)[C@H]2c3cc(C(=O)N(C)C)n(CCc4ccc(OC)c(Br)c4)c3C[C@H]2CN1C(=O)c1ccccc1` came in with a composite z-score of 0.544.

Turning to `C#C[C@H](O[Si](C#Cc1ccccc1)(C(C)C)C(C)C)c1ccccc1`, the composite z-score was -0.0956.

Consider `COCCCNC(=O)[C@@H]1c2ccccc2C(=O)N(CC23CC4CC(CC(C4)C2)C3)[C@H]1c1ccc(CO)cc1`, for which the composite z-score is 0.177.

On to `C[C@H]1C2[C@H](Cc3ccccc3)NC(=O)[C@]23C(=O)N[C@H](Cc2ccccc2)C(=O)N[C@@H](Cc2ccccc2)C(=O)NC/C=C\C/C=C/C3[C@@H]2O[C@]12C` (stereo partly specified), for which the composite z-score was -0.147.

`CO[C@]12C=C(Br)[C@@H](C[C@@H]1c1ccccc1)[C@@]1(CO1)C2=O` registered a composite z-score of -0.0336.

Compound `CO[C@H]1COC(=O)[C@@H](C)COC(=O)[C@H](Cc2ccccc2)NC(=O)CC=C[C@H]1C` gave a composite z-score of -0.107.

A short description of the next test: binders of probe aFGF10 on microarray, primary screen, stem cell growth factor project, biochemical, small-molecule microarray, fluorescence 635/667 (AID 1071).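 Further: score merges 667 nm spot intensity and signal to noise from triplicate slides.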 The conditions noted are these: higher = more signal.
`C=CC[C@@]1(C(=O)NCC(O)CO)N=C(c2ccc(OCCCO)cc2)O[C@@H]1c1ccccc1CN=[N+]=[N-]` (stereo partly specified) showed a composite z-score of -0.355.

Turning to `CO[C@H]1COC(=O)[C@@H](C)NC(=O)CC=C[C@@H](C)[C@H](OC)COC(=O)CC=C[C@@H]1C`, the composite z-score is -0.895.

`CC(C)C[C@@H]1NC(=O)[C@H]2C[C@@H](C(=O)NCCCCCC[N+](C)(C)C)[C@@H](c3ccc(O)cc3)N2C1=O` gave a composite z-score of -0.615.

The compound `Cc1ccc(S(=O)(=O)N[C@H]2COC(=O)CC=C[C@H](C)COC(=O)N[C@@H](C)C(=O)CC=C[C@@H]2C)cc1` yielded a composite z-score of 0.168.

`C#CCCCON=C1C[C@@H](O)[C@@H](O)[C@@H]2[C@@H]3C(=O)N(Cc4ccc5c(c4)OCO5)C(=O)[C@@H]3CC[C@@H]12` returned a composite z-score of 0.456.

Consider `CO[C@H]1COC(=O)[C@@H](OCc2ccccc2)C=C[C@H](C)[C@@H](OC)COC(=O)[C@H](OCc2ccccc2)C=C[C@@H]1C`, for which the composite z-score was -0.205.

`COCCOC(=O)N1C(=O)[C@@]2(c3cc(C#CCCO)ccc31)[C@H](c1ccc(OCCO)cc1)N1[C@H](c3ccccc3)[C@H](c3ccccc3)OC(=O)[C@H]1[C@@H]2C(=O)NC[C@H](O)c1ccccc1` came in with a composite z-score of 0.889.

`NC(=O)NCC#Cc1ccc2c(c1)[C@]1(C(=O)N2)[C@H](c2ccccc2OCCO)N2[C@H](c3ccccc3)[C@H](c3ccccc3)OC(=O)[C@H]2[C@@H]1C(=O)N1CCN(c2ncccn2)CC1` returned a composite z-score of 0.499.

`COCCOC(=O)N1C(=O)[C@@]2(c3cc(C#CCCO)ccc31)[C@H](c1ccc(O)cc1)N1[C@H](c3ccccc3)[C@H](c3ccccc3)OC(=O)[C@H]1[C@@H]2C(=O)Nc1nc2ccccc2s1`: the composite z-score worked out at 0.892.

In turn, `C=C(COC)C(=O)CC[C@H](OC(=O)c1ccccc1-c1ccccc1C(=O)O)c1cccc(OCCO)c1` yielded a composite z-score of 0.24.

The compound `COC(=O)C(CC#Cc1ccc2c(c1)[C@]1(C(=O)N2)[C@H](C(=O)N2CCCCCCC2)[C@H]2C(=O)O[C@H](c3ccccc3)[C@H](c3ccccc3)N2[C@@H]1c1ccc(O)cc1)C(=O)OC` displayed a composite z-score of -0.542.

Consider `CCCC[C@H]1OB(O)C[C@H]2C1=C(COC)C[C@H]1C(=O)N(Cc3ccccc3)C(=O)[C@H]12`, for which the composite z-score turned out to be 0.3.

`COCCOC(=O)N1C(=O)[C@@]2(c3cc(C#CCCO)ccc31)[C@H](C(=O)N1CCCCCCC1)[C@H]1C(=O)O[C@H](c3ccccc3)[C@H](c3ccccc3)N1[C@@H]2c1ccc(O)cc1` displayed a composite z-score of 0.514.

Compound `Cc1ccc(S[C@]2(C(=O)O)CC(=O)N(Cc3ccccc3)[C@@H]2c2ccc(CO)cc2)cc1` registered a composite z-score of -1.1.

For the compound `COCCOC(=O)N1C(=O)[C@@]2(c3cc(C#CCNC(N)=O)ccc31)[C@H](c1ccc(OCCO)cc1)N1[C@H](c3ccccc3)[C@H](c3ccccc3)OC(=O)[C@H]1[C@@H]2C(=O)Nc1nc2ccccc2s1`, the composite z-score came out at 0.371.

As to `C=CC[C@@]12N=C(c3ccc(OCCCO)cc3)O[C@@H]1c1ccccc1CN(Cc1ccccc1)C2=O`, the composite z-score is 0.245.

Turning to `O=C(NCC(O)CO)[C@]1(Cc2ccccc2)N=C(c2ccc(OCCCO)cc2)O[C@@H]1c1ccccc1` (stereo partly specified), the composite z-score was -0.512.

In the case of `C=CCNC(=O)[C@H]1[C@@H]2C(=O)O[C@@H](c3ccccc3)[C@@H](c3ccccc3)N2[C@@H](c2ccccc2OCCO)[C@]12C(=O)N(C(=O)OCCOC)c1ccc(C#CCNC(N)=O)cc12`, the composite z-score is 0.149.

`C=CCC(OC(C)=O)[C@@H]1[C@@H](N(Cc2cccc3ccccc23)C(=O)Cc2ccc(F)cc2)c2cc(OCCCO)ccc2N1C(=O)Cc1ccc2ccccc2c1` (stereo partly specified) registered a composite z-score of -0.169.

In the case of `COC(=O)c1ccc(C#CC(NP(=O)(c2ccccc2)c2ccccc2)c2ccccc2)cc1` (stereo unspecified), the composite z-score worked out at 0.182.

Compound `C[C@H]1COC(=O)[C@H](Cc2ccccc2)NC(=O)[C@@H](C)COC(=O)[C@H](Cc2ccccc2)NC1=O` yielded a composite z-score of 0.718.

`CCOC(=O)C[C@H]1[C@H](OC(=O)c2cc3ccccc3oc2=O)[C@@H](NC(=O)C2CCCCC2)c2cc(OCCCO)ccc2N1C(=O)c1ccc2ccccc2n1` registered a composite z-score of 0.414.

Compound `COc1cccc([C@@H]2[C@@H](C)CC[C@H]3C(=O)N(C)[C@@H](C(C)C)C(=O)N23)c1` showed a composite z-score of 0.391.

With `COCC(=C=CC[C@H](O)c1ccc(OCCO)cc1)C[C@H](O)c1ccccn1`, the composite z-score was -0.106.

`C=C(CCCC)C(=O)CC[C@@H](OC(=O)c1cccnc1)c1cccc(OCCO)c1` gave a composite z-score of 1.07.

With `CC(C)NC(=O)[C@@]1(Cc2ccccc2I)c2ccccc2C(=O)N(C2CCCCC2)[C@H]1c1ccc(CO)cc1`, the composite z-score stood at 0.87.

For the compound `NC(=O)[C@H]1[C@@H]2C(=O)O[C@@H](c3ccccc3)[C@@H](c3ccccc3)N2[C@@H](c2ccc(O)cc2)[C@]12C(=O)Nc1ccc(C#CCCO)cc12`, the composite z-score is -0.861.

Compound `C=CCNC(=O)[C@@H]1[C@H]2C(=O)O[C@H](c3ccccc3)[C@H](c3ccccc3)N2[C@H](c2ccc(OCCO)cc2)[C@@]12C(=O)N(C(=O)OCCOC)c1ccc(C#CC3(O)CCCCCC3)cc12` returned a composite z-score of 0.552.

The compound `CSCC[C@@H]1NC(=O)CC=C[C@@H](C)COC(=O)[C@H](CCSC)NC(=O)CC=C[C@@H](C)COC1=O` yielded a composite z-score of 0.0086.

`COC(=O)[C@@]1(Cc2ccc(OC)cc2)[C@H]2c3cc(C(=O)N(C)C)n(CCc4ccc(OC)c(Br)c4)c3C[C@H]2CN1C(=O)c1ccccc1` gave a composite z-score of 1.03.

On to `C#C[C@H](O[Si](C#Cc1ccccc1)(C(C)C)C(C)C)c1ccccc1`, for which the composite z-score came out at 0.125.

In turn, `COCCCNC(=O)[C@@H]1c2ccccc2C(=O)N(CC23CC4CC(CC(C4)C2)C3)[C@H]1c1ccc(CO)cc1` gave a composite z-score of 0.325.

As to `C[C@H]1C2[C@H](Cc3ccccc3)NC(=O)[C@]23C(=O)N[C@H](Cc2ccccc2)C(=O)N[C@@H](Cc2ccccc2)C(=O)NC/C=C\C/C=C/C3[C@@H]2O[C@]12C` (stereo partly specified), the composite z-score is 0.388.

On to `CO[C@]12C=C(Br)[C@@H](C[C@@H]1c1ccccc1)[C@@]1(CO1)C2=O`, for which the composite z-score came to 0.229.

For `CO[C@H]1COC(=O)[C@@H](C)COC(=O)[C@H](Cc2ccccc2)NC(=O)CC=C[C@H]1C`, the composite z-score amounted to 0.131.
